Compound activity: PubChem BioAssay, several laboratories
C-LANA FP: KSHV C-LANA DNA binding inhibition; AID 504423; MBP-C-LANA/FAM-LBS DNA binding, fluorescence polarization; actives 0.078% (n = 340,000); inhibition, % at 9 µM;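 active means highest replicate inhibition at or above 60% at 9 µM, even if other replicates fall short; inactive means all replicates below 60% inhibition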
Cardiac RTF inh: cardiac RTF calcium desensitization | AID 493244 | inhibition, % at 7.15 µM | actives 0.12% (n = 340,000) | P19429+P45379 | IANBD-labeled cardiac RTF, Ca2+ fluorescence;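 active means inhibition above the mean inhibition of all tested compounds plus 3 SD, cut at about 17% in these data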;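 further: assay run at fixed EC70 calcium of 1.6 mM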
Keap1 Nrf2 FP: inhibitors of human Keap1-Nrf2 protein-protein interaction; Keap1 Kelch-Nrf2 peptide fluorescence polarization, 1536-well; inhibition, % at 9.4 µM; actives 0.15% (n = 340,000); in the data active means inhibition above about 12%; inconclusive means no clear call, values can overlap the other calls; inactive means below about 7.3%;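 further: human Keap1 Kelch domain with fluorescein labeled Nrf2 9mer peptide probe; higher means more block of Keap1 binding to Nrf2 peptide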
cardiac RTF act: cardiac RTF calcium sensitization. P19429+P45379. IANBD-labeled TnC RTF fluorescence at EC20 calcium; 0% EC20 calcium, 100% full calcium. activation, % at 7.2 µM. actives 0.24% (n = 340,000). AID 493008;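 active means activation above the mean over all tested compounds plus 3 SD, cut at about 30% in these data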;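 further: rise in fluorescence read as greater calcium sensitivity of cardiac thin filaments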
eLon inh: inhibitors of E. coli Lon protease | purified E. coli Lon protease, fluorescence polarization | inhibition, % at 7.94 µM | P0A9M0 | AID 602123 | actives 0.42% (n = 360,000); in the data active means inhibition above about 13%, passing the limit was not always enough
Target sequence (P0A9M0 whole entry, looked up): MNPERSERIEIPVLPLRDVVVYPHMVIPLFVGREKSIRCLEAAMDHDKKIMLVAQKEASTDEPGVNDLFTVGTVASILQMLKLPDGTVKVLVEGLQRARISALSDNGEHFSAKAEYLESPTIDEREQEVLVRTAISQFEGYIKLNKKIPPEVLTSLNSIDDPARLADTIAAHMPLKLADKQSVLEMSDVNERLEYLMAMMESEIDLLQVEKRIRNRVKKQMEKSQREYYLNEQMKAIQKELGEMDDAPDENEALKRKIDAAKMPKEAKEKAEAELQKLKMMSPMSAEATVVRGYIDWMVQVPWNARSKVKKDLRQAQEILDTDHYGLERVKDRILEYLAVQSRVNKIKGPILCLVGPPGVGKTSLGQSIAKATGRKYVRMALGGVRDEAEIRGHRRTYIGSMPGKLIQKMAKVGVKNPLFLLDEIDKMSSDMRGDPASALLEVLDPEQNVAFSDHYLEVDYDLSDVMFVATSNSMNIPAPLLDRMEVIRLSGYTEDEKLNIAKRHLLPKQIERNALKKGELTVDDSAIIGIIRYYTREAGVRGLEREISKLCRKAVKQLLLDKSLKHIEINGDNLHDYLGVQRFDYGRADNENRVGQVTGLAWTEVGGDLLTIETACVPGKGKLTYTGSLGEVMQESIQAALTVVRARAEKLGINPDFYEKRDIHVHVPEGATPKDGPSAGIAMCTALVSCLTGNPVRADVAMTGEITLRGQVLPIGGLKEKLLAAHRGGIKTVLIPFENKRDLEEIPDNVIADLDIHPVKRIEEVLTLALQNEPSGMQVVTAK
Large screens that a line does not name were inactive. Compounds with a hit are over-represented: about 0.82% of the library has one in this group of screens.

COc1cc(OC)c(OC)cc1/C=C1\Oc2cc(OCC(=O)N3Cc4ccccc4C[C@H]3C(=O)O)ccc2C1=O	cardiac RTF act 32.1
C/C(=N\NC(=O)c1cc(-c2ccccn2)nc2ccccc12)c1cccc([N+](=O)[O-])c1	C-LANA FP 98
COc1ccccc1CNC(=O)COC(=O)CCN1C(=O)C2CC=CCC2C1=O (stereo unspecified)	none (no result: C-LANA FP, Cardiac RTF inh, Keap1 Nrf2 FP, cardiac RTF act)
CC(=O)Nc1nc2n(n1)C(c1ccccc1)C=C(c1ccccc1)N2 (stereo unspecified)	eLon inh 31.2
Cc1ccccc1/C=C/c1cc[n+](C)cc1	none
c1ccc(Nc2ccc3c4c(cccc24)CC3)cc1	cardiac RTF act 52
N#C/C(=C\c1coc2ccc(O)cc2c1=O)C(=O)Nc1nc2ccccc2s1	cardiac RTF act 313
Cc1ccc(NC(=O)CN(C)S(=O)(=O)c2ccc3c(c2)n(C)c(=O)c(=O)n3C)cc1	none
CCOC(=O)/C(=C/C=C1\Sc2cc(OCC)c(OCC)cc2N1CC)C(C)=O	cardiac RTF act 533.8
CC1(OC(=O)C2CCCC2)C(=O)C=C2C=C(c3ccsc3)OC=C2C1=O (stereo unspecified)	C-LANA FP 77.7
Cc1ccc(NC(=O)COC(=O)c2ccc3c(c2)OCCO3)cc1	none
Cc1ccc(C2C(C#N)=C(N)SC(N)=C2C#N)c(C)c1	cardiac RTF act 81
COc1cc(/C=C2/SC(=S)N(Cc3ccccc3)C2=O)ccc1OCC(=O)O	none
Clc1ccccc1-c1cccc2nccn12	none (no result: C-LANA FP, Cardiac RTF inh, Keap1 Nrf2 FP, cardiac RTF act)
Cc1ccc(-c2nc(CNC(=O)c3ccco3)cs2)cc1	none
Cc1onc(-c2ccccc2)c1NC(=O)OC(C)c1cccnc1 (stereo unspecified)	none (no result: C-LANA FP, Cardiac RTF inh, Keap1 Nrf2 FP, cardiac RTF act)
COc1ccc2c(c1OC)C(=O)OC2C1c2c(cc3c(c2OC)OCO3)CCN1C (stereo unspecified)	none
S=c1[nH]c2ccc(Cc3ccc4[nH]c(=S)[nH]c4c3)cc2[nH]1	none
O=c1c(/C=N/Nc2ccccc2)c(Sc2nnnn2-c2ccccc2)nc2ccccn12	cardiac RTF act 32.0
CCN(CC)C(=O)Cn1c(C)c(/C=C/c2cc[n+](C)cc2)c2ccccc21	cardiac RTF act 87 (no result: C-LANA FP)
Cc1[nH]c2ccccc2c1/C=C/c1cc[n+](C)cc1	cardiac RTF act 95
Cc1cc(/C=C2/C(=O)N(C)C(=S)N2C)ccc1N1CCCC1	cardiac RTF act 32
CCCN1C(=O)/C(=C/c2ccc(N3CCCC3)c(C)c2)NC1=S	cardiac RTF act 68
COc1ccc(NC(=O)C[C@H]2C(=O)N(CCc3ccccc3)C[C@@H]2c2ccc(OC)cc2)cc1	none (no result: C-LANA FP, Cardiac RTF inh, Keap1 Nrf2 FP, cardiac RTF act)
NC(=S)NN=Cc1ccc(-c2ccc(S(=O)(=O)Nc3ncccn3)cc2)o1	C-LANA FP 73.4, Keap1 Nrf2 FP inconclusive
CCN(CC)c1ccc(C=C2SC(=S)NC2=O)cc1	cardiac RTF act 241.3
Cc1c(C(=O)NCC2CCCO2)oc2ccc(Br)cc12 (stereo unspecified)	none
CC(C)n1cc(/C=C/c2cc[n+](C)cc2)c2ccccc21	cardiac RTF act 344
CC(C)/C=C1\CC/C(=C\c2ccc(N(C)C)cc2)C1=O	cardiac RTF act 64
CSC1=NSC2=NC(=O)/C(=C/c3coc4ccc(O)cc4c3=O)C(=N)N12	cardiac RTF act 177
CCCCN(C)C1=CC2=CC(=C(C#N)C#N)CCC2CC1 (stereo unspecified)	cardiac RTF act active
O=C(O)c1cc(Cl)ccc1-c1ccc(/C=C/c2cc(C(F)(F)F)[nH]c(=O)n2)o1	cardiac RTF act 447.5
CCc1ccc(C2C(C#N)=C(N)SC(N)=C2C#N)cc1	cardiac RTF act 40.4
COc1cc(N2CCCC2)c(OC)cc1/C=C1/NC(=S)NC1=O	cardiac RTF act 78.9
O=c1cc2oc3cc(O)c(O)cc3c(-c3ccccc3O)c-2cc1O	C-LANA FP 146, Keap1 Nrf2 FP 49, cardiac RTF act 51, eLon inh 92
CCN(CC)c1ccc(/C=C/C(=O)C2C(=O)C=C(C)OC2=O)cc1 (stereo unspecified)	cardiac RTF act 128.4
Oc1sc(C=Nc2ccccc2)c2ccccc12	cardiac RTF act 75
COC(=O)[C@H](C)NC(=O)c1cc2c(cn1)[nH]c1ccccc12	cardiac RTF act 32
COc1cc(/C=C2/C(C)=C(C#N)c3nc(N)c(C#N)c(C)c32)ccc1OCC(=O)O	none (no result: Cardiac RTF inh, cardiac RTF act, eLon inh)
CCOC(=O)C1Nc2ccccc2C2C(O)C(O)CC12 (stereo unspecified)	cardiac RTF act 79.9
CC1(C(=O)NS(=O)(=O)c2cccc(F)c2)CCN1C(=O)C1(c2ccc(Cl)cc2)CCC1 (stereo unspecified)	none (no result: C-LANA FP, Cardiac RTF inh, Keap1 Nrf2 FP, cardiac RTF act)
COc1ccc(OCc2cc(C(=O)NCCN3CCCc4ccccc43)no2)c(Cl)c1	none
Cc1[nH][nH]c(=O)c1N=Nc1ccc(S(N)(=O)=O)cc1	none (no result: C-LANA FP, Cardiac RTF inh, Keap1 Nrf2 FP, cardiac RTF act)
Cc1ccc(CC(=O)Nc2cccc(C(=O)Nc3c(C)n(C)n(-c4ccccc4)c3=O)c2)cc1C	none (no result: C-LANA FP, Cardiac RTF inh, Keap1 Nrf2 FP, cardiac RTF act)
COc1ccc(N=C2NC(=O)S/C2=C\c2ccc(N(C)C)cc2)cc1	cardiac RTF act 174.2
CCOc1ccc(N2CC(C(=O)Nc3ccccc3N3CCCC3)CC2=O)cc1 (stereo unspecified)	none
COC(=O)c1ccc(N(CC(=O)NC2CCCCC2)C(=O)CNC(=O)c2ccco2)cc1	none
O=C(N/N=C\c1c(O)ccc2ccccc12)c1ccc(O)cc1	none
O=C1/C(=C/c2ccco2)SC(=S)N1c1cccnc1	C-LANA FP 72
CCN(CC)c1ccc2c(-c3ccc(S(=O)(=O)O)cc3S(=O)(=O)[O-])c3ccc(=[N+](CC)CC)cc-3oc2c1	C-LANA FP 120.7, Keap1 Nrf2 FP 82.3, cardiac RTF act 247.7, eLon inh active
Cc1ccc(N2C(=O)C3C(C(=O)c4ccccc4)=NN(c4ccccc4)C3C2=O)cc1 (stereo unspecified)	none
O=c1oc2cc(O)ccc2cc1-c1nc2c(s1)CCc1ccccc1-2	cardiac RTF act 897 (no result: eLon inh)
COC(CNC(=O)c1ccc2c3c(onc13)-c1ccccc1C2=O)OC	Keap1 Nrf2 FP 101
CCN1CCc2c(sc(NC(=O)Nc3ccc(Cl)c(Cl)c3)c2C(N)=O)C1	cardiac RTF act 152
CCOC(=O)c1ccc(NC(=O)NC2=NCCS2)cc1	none (no result: C-LANA FP, Cardiac RTF inh, Keap1 Nrf2 FP, cardiac RTF act)
CC1CCCC(NC(=O)CN2CCN(S(=O)(=O)c3ccc(Br)s3)CC2)C1C (stereo unspecified)	none
CCN(CC)c1ccc(/C=C2\SC(N)=NC2=O)cc1	cardiac RTF act 33.1
Cc1nn(-c2ccccc2)c(N2CCCC2)c1/C=C1\N=C(c2ccc(OC(C)C)cc2)OC1=O	cardiac RTF act 64.0
Cc1onc(-c2c(F)cccc2Cl)c1C(=O)NCc1ccccc1	none
O=C(CCc1ccc(S(=O)(=O)N2CCOCC2)cc1)OCC(=O)c1ccccc1	cardiac RTF act 37.0
CCOc1ccc(C=NNc2ccc(S(=O)(=O)Nc3ccccc3C(=O)O)cc2[N+](=O)[O-])cc1	none
O=C(O)c1ccccc1-c1ccc(/C=C/c2cc(C(F)(F)F)[nH]c(=O)n2)o1	cardiac RTF act 727.4
Nc1nonc1-n1nnc(C(=O)N/N=C/c2ccco2)c1CSc1ccccc1	none
CC(C(=O)Nc1ccc(C(=O)O)c(O)c1)N1C(=O)/C(=C\c2ccco2)SC1=S (stereo unspecified)	C-LANA FP 101
Cc1cc(C)n(CC(=O)NNC(=O)CC(C)c2ccccc2)n1 (stereo unspecified)	C-LANA FP 73.3
COc1ccc(/C=C/C(=O)OCC(=O)Nc2ccc(N3CCOCC3)cc2)cc1OC	none
Cc1nc(SCC(=O)N2CCCC2=O)c2c(C)c(C)sc2n1	none (no result: C-LANA FP, Cardiac RTF inh, Keap1 Nrf2 FP, cardiac RTF act)
